Values joined by “and” are separate entries in the source; they are usually repeats but may differ in a detail not shown here. Equal values may be shown once. Results filed as inconclusive are left out. Where a call stands in place of a potency, no number is given. A structure can be active in one record and inactive in another. Active and inactive are the calls of the source. Unless noted, calls come from the whole dose curve; as a rule, active = well fitted curve in the direction sought with a large enough effect in the repeat runs; inconclusive = weak or mixed curves; inactive = no such curve, though single readings can be large; an effect the other way counts as inactive or inconclusive.
Experiments:
[1] = qHTS assay to identify small molecule agonists of the RXR signaling pathway - cell viability counter screen (AID 1159529); note: nearly all actives have a fitted effect of over 50% in size; note: potency is the fitted concentration of half-maximal effect
Outline: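 HEK 293T RXRa-bla cells, 2% CS-FBS; 5 h settle; cpd 16 h 37 C, 5% CO2; CellTiter-Glo 30 min RT, luminescence. Tetraoctyl ammonium bromide as positive control.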

[2] = qHTS assay to identify small molecule antagonists of the retinoid acid receptor (RAR) signaling pathway - cell viability counter screen (AID 1159551); note: nearly all actives have a fitted effect of over 35% in size; note: potency is the fitted concentration of half-maximal effect
Outline: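 Measured by luminescent ATP detection, viability reflects C3RL4 cells treated 6 h at 37 C with test chemicals in the presence of 1 uM (final) retinol.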

[3] = qHTS assay to identify small molecule antagonists of the retinoic acid receptor (RAR) signaling pathway (AID 1159552; note: nearly all actives have a fitted effect of over 50% in size; note: potency is the fitted concentration of half-maximal effect)
Outline: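 Cells of the C3RL4 line were seeded, incubated overnight, then dosed with compounds in DMSO followed immediately by retinol (1 uM final). Six hours later luciferase detection reagent went in; signal was measured after 30 min at RT.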

[4] = qHTS assay to identify small molecule antagonists of the estrogen related receptor (ERR) signaling pathway from Tox21 library - cell viability counter screen (AID 1224834); note: nearly all actives have a fitted effect of over 30% in size; note: potency is the fitted concentration of half-maximal effect
Outline: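 Seeded ERR cells were rested 6 h at 37 C/5% CO2 before compounds, positive and negative controls or DMSO were added. Incubation continued for 17.5 h, and viability was then quantified by CellTiter-Fluor fluorescence.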

[5] = target: Luciferin 4-monooxygenase (Photinus pyralis) (UniProt P08659); assay: qHTS assay to identify small molecule inhibitors of firefly luciferase (AID 1224835); note: nearly all actives have a fitted effect of over 25% in size; note: potency is the fitted concentration of half-maximal effect
Chain of Luciferin 4-monooxygenase (Photinus pyralis) (P08659 whole entry, looked up): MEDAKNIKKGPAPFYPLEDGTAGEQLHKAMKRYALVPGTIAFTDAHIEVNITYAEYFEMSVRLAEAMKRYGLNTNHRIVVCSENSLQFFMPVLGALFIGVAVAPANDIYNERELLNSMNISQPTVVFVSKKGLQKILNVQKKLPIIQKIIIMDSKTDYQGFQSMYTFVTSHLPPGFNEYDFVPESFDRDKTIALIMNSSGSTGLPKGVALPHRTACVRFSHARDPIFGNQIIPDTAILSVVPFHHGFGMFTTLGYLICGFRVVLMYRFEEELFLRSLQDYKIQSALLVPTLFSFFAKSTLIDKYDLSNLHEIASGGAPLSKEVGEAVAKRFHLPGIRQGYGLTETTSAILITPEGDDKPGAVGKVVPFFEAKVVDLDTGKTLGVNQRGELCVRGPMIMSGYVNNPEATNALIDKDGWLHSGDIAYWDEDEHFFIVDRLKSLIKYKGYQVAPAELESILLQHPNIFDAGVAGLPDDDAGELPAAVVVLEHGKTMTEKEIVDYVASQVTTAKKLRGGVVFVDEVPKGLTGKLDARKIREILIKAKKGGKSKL
Outline: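 Biochemical qHTS: compounds run as interplate titrations against purified firefly enzyme, with D-luciferin and ATP each at its KM concentration. Light output recorded by CCD imaging.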

[6] = qHTS assay to identify small molecule agonists of the constitutive androstane receptor (CAR) signaling pathway - cell viability counter screen (AID 1224836); note: nearly all actives have a fitted effect of over 45% in size; note: potency is the fitted concentration of half-maximal effect
Outline: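 HepG2-CYP2B6-hCAR, 2500 cells/well, 4 h pre-incubation; cpd 15 conc + PK11195 0.75 uM final; 23 h, 37 C/5% CO2; CellTiter-Fluor, fluorescence.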

[7] = qHTS assay to identify small molecule antagonists of the constitutive androstane receptor (CAR) signaling pathway - cell viability counter screen (AID 1224837); note: nearly all actives have a fitted effect of over 45% in size; note: potency is the fitted concentration of half-maximal effect
Outline: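 To flag cytotoxic false antagonists, HepG2 hCAR/CYP2B6-2.2kb cells were treated 23 hr with 15-concentration compound series and 50 nM CITCO at 37 C/5% CO2; CellTiter-Fluor fluorescence was the measured end point.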

[8] = target: Nuclear receptor subfamily 1 group I member 3 (Homo sapiens) (UniProt Q14994); assay: qHTS assay to identify small molecule antagonists of the constitutive androstane receptor (CAR) signaling pathway (AID 1224838);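 note: HepG2 cells stably expressing hCAR with CYP2B6 luciferase reporter stimulated by CITCO; nearly all actives have a fitted effect of over 40% in size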
Chain of Nuclear receptor subfamily 1 group I member 3 (Homo sapiens) (Q14994 whole entry, looked up): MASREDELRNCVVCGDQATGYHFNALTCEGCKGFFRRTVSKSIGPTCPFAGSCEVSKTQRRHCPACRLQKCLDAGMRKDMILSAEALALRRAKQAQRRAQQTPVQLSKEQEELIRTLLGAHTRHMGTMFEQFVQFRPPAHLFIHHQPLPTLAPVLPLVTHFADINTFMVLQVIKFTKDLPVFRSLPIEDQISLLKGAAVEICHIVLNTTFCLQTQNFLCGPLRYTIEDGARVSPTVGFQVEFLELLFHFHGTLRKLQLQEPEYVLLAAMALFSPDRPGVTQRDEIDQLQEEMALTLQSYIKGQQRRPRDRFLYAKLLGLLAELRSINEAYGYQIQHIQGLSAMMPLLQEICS
Outline: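 Human hepatoma HepG2 cells expressing hCAR and a CYP2B6 promoter (2.2 kb) luciferase construct; compound titration (15 points) with 50 nM CITCO final, 24 h at 37 C/5% CO2; luminescence via ONE-Glo after 30 min at room temperature.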

[9] = qHTS assay to identify small molecule antagonists of the estrogen related receptor signaling pathway with the pleiotropic PPARgamma coactivator (PGC) from Tox21 10K library - cell viability counter screen (AID 1224840; active = well fitted cell-killing curve with a large enough effect in the repeat runs, not every such curve was filed as active; note: nearly all actives have a fitted effect of over 40% in size; note: potency is the fitted concentration of half-maximal effect)
Outline: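 Seeded PGC/ERR cells (2,000/well, 6 h, 37 C/5% CO2) get compound by pin tool; 17.5 h incubation at 37 C; CellTiter-Fluor added, 30 min, fluorescence measured.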

[10] = target: Thyrotropin receptor (Homo sapiens) (UniProt P16473); assay: qHTS assay to identify small molecule agonists of the thyroid stimulating hormone receptor (TSHR) signaling pathway (AID 1224843; calls by dose curve; note: nearly all actives have a fitted effect of over 45% in size; note: potency is the fitted concentration of half-maximal effect)
Chain of Thyrotropin receptor (Homo sapiens) (P16473 whole entry, looked up): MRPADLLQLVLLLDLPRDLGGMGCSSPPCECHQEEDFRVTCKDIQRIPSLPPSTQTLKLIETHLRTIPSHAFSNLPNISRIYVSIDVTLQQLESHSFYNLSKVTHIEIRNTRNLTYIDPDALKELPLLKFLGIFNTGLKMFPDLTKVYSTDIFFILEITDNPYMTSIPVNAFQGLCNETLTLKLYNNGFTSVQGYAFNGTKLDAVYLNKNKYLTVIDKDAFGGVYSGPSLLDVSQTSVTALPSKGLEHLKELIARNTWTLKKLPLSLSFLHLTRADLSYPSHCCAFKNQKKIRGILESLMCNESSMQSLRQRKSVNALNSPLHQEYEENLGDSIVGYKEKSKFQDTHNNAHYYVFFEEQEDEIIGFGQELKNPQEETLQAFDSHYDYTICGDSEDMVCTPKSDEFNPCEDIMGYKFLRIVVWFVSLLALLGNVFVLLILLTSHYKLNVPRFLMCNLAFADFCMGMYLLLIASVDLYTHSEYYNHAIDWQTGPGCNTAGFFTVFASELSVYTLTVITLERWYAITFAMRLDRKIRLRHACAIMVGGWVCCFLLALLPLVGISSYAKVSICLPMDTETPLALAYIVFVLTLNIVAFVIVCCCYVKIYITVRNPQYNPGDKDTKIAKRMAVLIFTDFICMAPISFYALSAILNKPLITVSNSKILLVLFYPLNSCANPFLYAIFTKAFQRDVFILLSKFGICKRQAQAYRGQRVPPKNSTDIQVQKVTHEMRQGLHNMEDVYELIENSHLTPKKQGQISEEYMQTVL
Outline: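 Agonist-mode screen: TSHR HEK293 cells received test chemicals for half an hour at room temperature, then HTRF cAMP detection reagents for one hour prior to fluorescence measurement. Each chemical ran as a 15-concentration series, triplicated.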

[11] = target: Nuclear receptor subfamily 1 group I member 3 (Homo sapiens) (UniProt Q14994); assay: qHTS assay to identify small molecule agonists of the constitutive androstane receptor (CAR) signaling pathway (AID 1224839);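 note: HepG2 cells stably carrying human CAR and a CYP2B6 luciferase reporter; series mostly up to about 92 µM; nearly all actives have a fitted effect of over 15% in size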
Outline: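 HepG2-CYP2B6-hCAR cells, 2500/well, 4 h pre-incubation; compounds 15 conc.; PK11195 0.75 uM final; 24 h, 37 C/5% CO2; ONE-Glo luciferase read.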

[12] = qHTS assay to identify small molecule agonists of the estrogen related receptor signaling pathway with the pleiotropic PPARgamma coactivator (PGC) from Tox21 10K library (AID 1224842); note: nearly all actives have a fitted effect of over 15% in size; note: potency is the fitted concentration of half-maximal effect
Outline: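 PGC/ERR reporter cell line, 2,000 cells per well, incubated 6 h at 37 C before 23 nL compound in DMSO was added. After 18 h at 37 C, One-Glo luminescence read following 30 min at room temperature.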

[13] = qHTS assay to identify small molecule antagonists of the estrogen related receptor (ERR) signaling pathway - cell viability counter screen (AID 1224818); note: series mostly up to about 46 µM
Outline: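 Compounds dissolved in DMSO were applied to ERR cells seeded at 2,000 per well 6 h earlier. Cell viability followed 17.5 h later via 30-min CellTiter-Fluor fluorescence.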

[14] = qHTS assay to identify small molecule antagonists of the estrogen related receptor signaling pathway with the pleiotropic PPARgamma coactivator (PGC) cell viability counter screen (AID 1224822; note: potency is the fitted concentration of half-maximal effect)
Outline: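 Counter screen for cell viability: PGC/ERR cells, 6 h pre-incubation after plating, 17.5 h compound exposure at 37 C, fluorescence from CellTiter-Fluor after 30 min.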

[15] = qHTS assay to identify small molecule antagonists of the estrogen related receptor (ERR) signaling pathway (AID 1224819;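 note: luminescence from an ERR-driven luciferase reporter measured with One-Glo reagent; series mostly up to about 46 µM; nearly all actives have a fitted effect of over 50% in size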)
Outline: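 Compounds dissolved in DMSO were pin-transferred onto ERR cells that had been plated 6 h earlier, and cells were then incubated 18 h at 37 C; signal was luciferase luminescence via One-Glo.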

[16] = qHTS assay to identify small molecule agonists of the estrogen related receptor (ERR) signaling pathway (AID 1224820)
Outline: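 An ERR cell line provided by NTP was seeded at 2,000 cells per well and allowed to settle for 6 h before compounds in DMSO were added. After 18 h at 37 C, luciferase activity was measured by One-Glo luminescence.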

[17] = test system: estrogen-related receptor alpha (ERRalpha) with PGC-1alpha coactivator, human; assay: qHTS assay to identify small molecule antagonists of the estrogen related receptor signaling pathway with the pleiotropic PPARgamma coactivator (PGC) (AID 1224821; calls by dose curve;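 note: series mostly up to about 46 µM; lower luminescence signal means antagonism of PGC/ERR signalling; nearly all actives have a fitted effect of over 50% in size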)
Outline: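 A PGC/ERR cell line supplied by NTP is seeded, allowed 6 h at 37 C, and treated with test compounds in DMSO for 18 h. Signal is then measured as luciferase luminescence using One-Glo.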

[18] = qHTS assay to identify small molecule agonists of the estrogen related receptor signaling pathway with the pleiotropic PPARgamma coactivator (PGC) (AID 1224823)
Outline: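 Compounds dissolved in DMSO are added by pin tool to PGC/ERR cells that have settled for 6 h, and incubation continues 18 h at 37 C. Reporter output is measured as One-Glo luminescence.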

Row | SMILES | Potency [1] | Potency [2] | Potency [3] | Potency [4] | Potency [5] | Potency [6] | Potency [7] | Potency [8] | Potency [9] | Potency [10] | Potency [11] | Potency [12] | outcome [13] | Potency [14] | Potency [15] | outcome [16] | outcome [17] | outcome [18]
1 | NC1CCCCC1 | inactive | inactive | inactive | inactive | inactive | inactive | inactive | inactive | inactive | 194 nM (active) and inactive |  |  |  |  |  |  |  | 
2 | O=S1(=O)OC(c2ccc(O)cc2)(c2ccc(O)cc2)c2ccccc21 | inactive | inactive | inactive | 27.3 µM (active) and 18.8 µM (active) | 31.7 µM (active) and 17.8 µM (active) and 12.3 µM (active) | 30.6 µM (active) and 27.3 µM (active) and 33.5 µM (active) | 27.3 µM (active) and 13.3 µM (active) | inactive | 30.6 µM (active) and 27.3 µM (active) and 21.1 µM (active) |  | inactive | inactive |  |  |  |  |  | 
3 | O=C(Nc1ncc([N+](=O)[O-])s1)c1cccs1 | 6.01 µM (active) | 23.7 µM (active) | inactive | 13.3 µM (active) | 3.09 µM (active) |  |  | inactive | inactive | inactive |  | 0.841 µM (active) |  |  |  |  |  | 
4 | CCN(CC)C(=O)c1cccc(C)c1 | inactive | inactive | inactive | inactive | inactive | inactive | inactive |  | inactive | inactive |  | inactive |  |  |  |  |  | 
5 | CC(=O)C(=O)O | inactive | inactive | inactive | inactive | inactive | inactive | inactive | inactive | inactive | inactive | inactive |  |  |  |  |  |  | 
6 | O=c1[nH]cnc2c1ncn2[C@H]1CC[C@@H](CO)O1 | inactive | inactive | inactive | inactive | inactive | inactive | inactive | inactive | inactive | inactive |  | inactive |  |  |  |  |  | 
7 | O=c1[nH]cc(F)c(=O)[nH]1 | 45.3 µM (active) and inactive | inactive |  | 31.8 µM (active) and inactive | 41.5 µM (active) and inactive |  |  |  | 44.9 µM (active) and inactive | inactive |  |  | inactive | inactive |  |  |  | 
8 | Cc1ncc([N+](=O)[O-])n1CCO | inactive | inactive | inactive | inactive | inactive | inactive | inactive | inactive | inactive | inactive |  | inactive |  |  |  |  |  | 
9 | Oc1ccccc1 | inactive | inactive | inactive | inactive |  | inactive | inactive | inactive | inactive | inactive |  |  |  |  |  |  |  | 
10 | CCCCOC(=O)c1ccc(O)cc1 | inactive | inactive | inactive | inactive | 80.7 µM (active) and 63.3 µM (active) and inactive | inactive | inactive | inactive | inactive | inactive |  |  |  |  |  |  |  | 
11 | Cn1c(=O)c2c(ncn2C)n(C)c1=O | inactive | inactive | inactive | 55.1 µM (active) and inactive |  |  |  | inactive | inactive |  |  | inactive | inactive | inactive | inactive | inactive | inactive | inactive
12 | Cc1cn([C@H]2C=C[C@@H](CO)O2)c(=O)[nH]c1=O | inactive | inactive |  | inactive | inactive | inactive | inactive | inactive | inactive | inactive |  |  | inactive | inactive |  |  |  | 
13 | O=C1OC2(c3ccccc31)c1cc(Br)c(O)c(Br)c1Oc1c2cc(Br)c(O)c1Br | inactive | inactive | inactive | 11 µM (active) and 25 µM (active) and 26.6 µM (active) | 28.7 µM (active) and 36.6 µM (active) |  | 7.81 µM (active) and 25 µM (active) | inactive |  |  | inactive |  |  |  |  |  |  | 
14 | CN(C)CCOC(c1ccccc1)c1ccccc1 | inactive | inactive |  | inactive | inactive | inactive | inactive |  | inactive | inactive |  |  | inactive | inactive |  |  |  | 
15 | COc1cccc(O)c1O | inactive | inactive | 56.6 µM (active) | 63.5 µM (active) | inactive | inactive | inactive | inactive |  |  |  |  |  |  |  |  |  | 
16 | CCCCCCCCCCCCCCCC[N+](C)(C)Cc1ccccc1 | 17.9 µM (active) and 14 µM (active) and 4.25 µM (active) | 79.4 µM (active) and 62.2 µM (active) and 29.8 µM (active) | 56.2 µM (active) and 27.8 µM (active) and 23.7 µM (active) | 63.1 µM (active) and 49.4 µM (active) and 23.7 µM (active) | inactive | inactive |  | inactive | 63.1 µM (active) and 49.4 µM (active) and inactive |  | inactive | inactive |  |  |  |  |  | 
17 | C=C(C)C(=O)OCC(C)O (centres undefined) | inactive | inactive | inactive | inactive | inactive | inactive | inactive | inactive | inactive | inactive |  |  |  |  |  |  |  | 
18 | CN(C)C(=O)Nc1ccc(Cl)c(Cl)c1 | inactive | inactive | inactive | inactive | inactive | inactive | inactive | inactive | inactive | inactive |  | inactive |  |  |  |  |  | 
19 | C1CCC(C(CC2CCCCN2)C2CCCCC2)CC1 (centres undefined) | 23.9 µM (active) | 29.8 µM (active) | 9.44 µM (active) | 29.8 µM (active) | inactive |  |  |  | 29.8 µM (active) |  |  | inactive |  |  |  |  |  | 
20 | CC/C(=C(\c1ccccc1)c1ccc(OCCN(C)C)cc1)c1ccccc1 | 15.5 µM (active) [middle of 5 runs] | 61.5 µM (active) and 61.1 µM (active) and 54.9 µM (active) | 54.4 µM (active) [middle of 5 runs] | 54.4 µM (active) and 54.9 µM (active) and 61.1 µM (active) |  |  |  |  |  | inactive |  |  |  | 27.6 µM (active) |  |  |  | 
